# Screening data deposited in PubChem by National Center for Advancing Translational Sciences (NCATS).
# Only some compounds are listed: those with a hit (about 17% of all), similar ones and a draw of the others.
# HepG2 viability – HepG2 cytotoxicity, counter-screen for TGF-b inhibitors. actives 0.76% (n = 410,000). Potency, µM (doses to about 46.1 µM), without a hit: at the highest dose activity change, negative = cytotoxicity, usual class: cytotoxic. AID 588856. HepG2 CAGA-GFP viability, ATP luminescence, 18 h
#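 CellTiter-Glo luminescence gave cytotoxicity after 18 hours at 37 degrees C. The cells were HepG2 CAGA-GFP in 1% FBS DMEM, stimulated with 500 pg/mL TGF-beta after compound addition. %Activity was normalised to no-cell wells (complete cell-killing) and DMSO (no toxicity), and curves were fitted and classified.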
# HT1080-NT tox – kills 2HG-producing HT-1080-NT fibrosarcoma cells | HT-1080-NT fibrosarcoma viability, CellTiter-Glo ATP luminescence, 48 h | Potency, µM (titrated, usually from 46.1 µM), without a hit: at the highest dose activity, negative = less viability, usual class: cytotoxic | actives 1.6% (n = 360,000) | AID 686970;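 note: NT is the 2HG producing partner of a matched IDH1 knockdown line; 0% = DMSO-treated cells and -100% = media-only wells without cells; nearly all actives have a fitted effect of over 55% in size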
#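 Viability by CellTiter-Glo luminescence after 48 h compound exposure at 37C of HT-1080-NT cells (750/well, RPMI, 5% FBS). % activity scaled between DMSO wells and medium-only wells, then curve-fitted and categorized by curve class.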
# HT1080 IDH1KD tx – toxicity to HT-1080 IDH1 knockdown cells (counter line); AID 686971; HT-1080 IDH1 knockdown viability, ATP luminescence, 48 h; Potency, µM (top dose mostly 46.1 µM), for inactives: at the top dose activity, negative = toxicity, actives largely listed as cytotoxic; actives 2% (n = 360,000);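 note: 0% = DMSO wells and -100% = cell-free medium wells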
#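 In this qHTS, HT-1080 cells depleted of IDH1 are exposed for 48 h at 37 °C to compound titrations. Toxicity is scored from CellTiter-Glo luminescence, with DMSO as full viability and medium alone as none.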
# DT40 TDP1 no CPT – qHTS for Inhibitors of human tyrosyl-DNA phosphodiesterase 1 (TDP1): qHTS in cells in absence of CPT; DT40 Tdp1-/- hTDP1 cells, no CPT, ATP luminescence, 48 h; Potency, µM (highest dose often 46.2 µM), for inactives: at the top dose activity change, negative = growth inhibition, actives largely listed as inhibitors; actives 15% (n = 420,000); AID 686978, 2013; note: % is set by controls: 0 for no effect and ±100 for the full control effect; nearly all actives have a fitted effect of over 55% in size
#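 Chicken DT40 Tdp1-/- cells complemented with human TDP1, screened without camptothecin (DMSO vehicle only), 400 cells/well. Compounds pin-transferred, cells incubated at 37 °C for at least 48 hr. Growth read as ATP-dependent luminescence (CellTiter-Glo, 30 min at RT).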
# TGFb SMAD3 inh – TGF-b pathway inhibition | Potency, µM (top dose mostly 46.1 µM), inactives show at the highest dose activity, negative = inhibition, most hits filed as inhibitors | AID 588855 | actives 1.2% (n = 410,000) | HepG2 CAGA-GFP TGF-b/SMAD3 reporter, GFP fluorescence, 18 h; TGF-beta stimulated, 500 pg/mL final; note: % is set by controls: 0 for no effect and ±100 for the full control effect; nearly all actives have a fitted effect of over 65% in size
#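 HEPG2 CAGA-GFP cells (1000/well, DMEM with 1% FBS) were pre-incubated 2 h at 37 degrees C, given compound by pin tool, then stimulated with TGF-beta at 500 pg/mL final for 18 h before per-cell GFP fluorescence imaging.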
# TDP1 cell CPT – DT40-hTDP1 cell growth loss with CPT. chicken DT40 Tdp1-/-;hTDP1 cells + 20 nM CPT, ATP luminescence, 48 h. Potency, µM (top dose mostly 46.2 µM), for inactives: at the top dose activity change, negative = growth inhibition, actives largely listed as inhibitors. actives 12% (n = 420,000); note: % is set by controls: 0 for no effect and ±100 for the full control effect; nearly all actives have a fitted effect of over 55% in size
#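 Chicken DT40 Tdp1-/- cells complemented with human TDP1, 400 cells/well, exposed to compounds plus 20 nM camptothecin for at least 48 h at 37 C; viability read as ATP content by CellTiter-Glo luminescence.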
# Starred values were filed as active, the others as inactive; ? = inconclusive; . = no result given; ! = not confirmed by another sample; [ ] = another dose, or the depositor's remark. Calls come from the whole dose curve; as a rule, active = well fitted curve in the direction sought with a large enough effect; inconclusive = small, poorly fitted or top-dose-only effect, or another doubt; inactive = no such curve, though single readings can be large; an effect the other way counts as inactive or inconclusive. Potency is the fitted concentration of half-maximal effect.
SMILES,HepG2 viability,HT1080-NT tox,HT1080 IDH1KD tx,DT40 TDP1 no CPT,TGFb SMAD3 inh,TDP1 cell CPT
Cc1ccc(CNc2ncnc3onc(-c4ccc(F)cc4)c23)cc1,-10%,.,.,?,0%,?
CCCCCCSc1ccc([C@@H]2[C@H]3C(=O)N(CC)C(=O)[C@H]3[C@]3(C(=O)OC)CCCN23)cc1,-58%,-1%,-14%,?,?,21µM*
O=C(NCC1CCCO1)C1CCN(C2CCN(CCCC3CCCC3)CC2)CC1 (stereo not drawn),-12%,-21%,-29%,23µM*,-7%,15µM*
CC1(C)CC(=O)C=C(c2ccccc2-c2ccc(S(C)(=O)=O)cc2)C1=O,-12%,13%,9%,?,-13%,-8%
O=C(NCc1ccccc1Cl)NCc1noc2ccccc12,-18%,.,.,9.2µM*,-24%,?
CN(Cc1cnn(-c2ccc(F)cc2)c1)Cc1nc(Cc2ccccc2)no1,-5%,4%,1%,-17%,-15%,?
COc1ccc(CCNC(=O)COC(=O)c2cc(S(=O)(=O)N3CCOCC3)ccc2C)cc1OC,9%,3%,13%,?,8%,18µM*
Oc1ccc(C[C@H]2CNCCN2CCC23CC4CC(CC(C4)C2)C3)cc1,-92%,16µM*,?,16µM*,?,18µM*
CCOC(=O)N(C)C[C@H]1OCc2cnnn2CCCC(=O)N([C@@H](C)CO)C[C@H]1C,3%,6%,9%,-21%,18%,6%
COc1ccccc1C(O)c1ncc(-c2cccc3ccccc23)[nH]1 (stereo not drawn),-42%,-17%,-6%,?,-3%,?
O=C(CSc1ncccn1)NN=C1CCCCCC1,9%,6%,11%,0%,-14%,1%
COc1ccc(C(=O)C[n+]2ccc(Cl)c3ccc(Cl)cc32)cc1,7%,.,.,7.9µM*,0%,7.9µM*
CCOC(=O)/C=c1/s/c(=C/c2ccc3cc(OC)ccc3c2)c(=O)n1CC(=O)NCc1ccc2c(c1)OCO2,-7%,0%,5%,9.2µM*,17%,5.8µM*
CN(Cc1ccccc1)C(=O)c1ccc(CSc2nc3cccnc3n2Cc2ccccc2)cc1,-74%,.,.,?,20µM*,12µM*
CC[C@H](C)C(=O)O[C@H]1CCC=C2C=C[C@H](C)[C@H](CC[C@@H]3C[C@@H](O)CC(=O)O3)[C@H]21,-41%,4.1µM*,7.3µM*,15µM*!,108%,?
O=C(/C=C/c1ccco1)Nc1nc(-c2ccccc2)cs1,-1%,9%,21%,?,-5%,-21%
CC1CCc2[nH]c3ccc(C(=O)N(C)CC(=O)Nc4ccccc4Br)cc3c2C1 (stereo not drawn),14%,-20%,?,12µM*,?,?
c1ccc(Nc2nc(N3CCNCC3)nc(N3CCOCC3)n2)cc1,-33%,-26%,-15%,?,-6%,?
Cc1cccc(N2CCN(C(=O)CCCn3c(=O)[nH]c4ccsc4c3=O)CC2)c1C,-4%,.,.,?,-11%,21µM*
CCS(=O)(=O)N1CCC2(CC1)OCCN2S(=O)(=O)c1ccc(C)cc1,-8%,4%,0%,-25%,0%,-5%
O=C(/C=C/c1ccccc1)Oc1cccc2cccnc12,4µM*,11%,3%,8.2µM*,4µM*,?
Brc1ccc(-c2nnc3c4ccccc4nc(N4CCOCC4)n23)cc1,8%,?,11%,?,6%,?
CSCCC(NC(=O)c1cccc(C)c1)C(=O)NNC(=O)c1cccs1 (stereo not drawn),-27%,0%,-4%,-19%,3%,-3%
CCCCc1c(-c2cccc(OC)c2)ncn1CCc1ccccc1OC,.,21µM*,26µM*,18µM*,.,15µM*
O=C(O)c1ccc(N/N=C/c2ccc(-c3ccccc3)cc2)cc1,-12%,16µM*,10µM*,-7%,-11%,-7%
SMILES,HepG2 viability,HT1080-NT tox,HT1080 IDH1KD tx,DT40 TDP1 no CPT,TGFb SMAD3 inh,TDP1 cell CPT
C[C@H](CO)N1C[C@H](C)[C@@H](CN(C)C(=O)Nc2ccc(C(F)(F)F)cc2)Oc2c(NC(=O)Nc3ccc4c(c3)OCO4)cccc2C1=O,-52%,-23%,-9%,18µM*,?,?
COc1ccc(Nc2ncc3c(n2)CCN(Cc2cccc(F)c2F)C3)c(OC)c1,-2%,.,.,21µM*,-12%,26µM*
COc1ccc(NC(=O)CN2CCN(Cc3ccccc3)S2(=O)=O)c(OC)c1,5%,.,.,-24%,3%,-1%
COc1cccc(CNC(=O)CCc2ccc(OC)c(OC)c2)c1,-1%,-3%,-2%,-6%,-2%,13%
O=C(CSc1nccn1Cc1ccc(F)cc1)Nc1ccc2c(c1)OCCO2,-16%,.,.,-1%,-23%,-7%
CCN(C(=O)c1cc2c(=O)[nH]c3ccc(C)cc3c2s1)c1cccc(C)c1,-5%,14%,10%,18µM*,-19%,?
COc1ccc(C)c2sc(N(Cc3cccnc3)C(C)=O)nc12,-35%,.,.,-45%,-19%,?
O=C(NCCCN1CCOCC1)c1cn(-c2ccccc2)nc1-c1ccc(Br)cc1,-29%,-15%,-26%,16µM*,0%,?
CCCCCc1cc(=O)oc2c(C(CCN3CCCC(C)C3)c3ccc(N(C)C)cc3)c(OC)cc(OC)c12 (stereo not drawn),-76%,?,-25%,23µM*,?,?
CC(NC(=S)NCCc1ccccc1)C(c1cccs1)N1CCN(C)CC1 (stereo not drawn),-20%,6%,-6%,-3%,12%,-4%
CCOc1ccc(OCC)c(NC(=O)CN(c2ccc(OC)cc2)S(=O)(=O)c2c(C)noc2C)c1,8%,-7%,-7%,?,9%,?
Cc1ccc(C(=O)CCC(=O)OCC(=O)NNC(=O)c2ccccc2Cl)cc1,-4%,10%,13%,13%,-20%,10%
Cc1ccc(N2CC(C(=O)N3CCC4(CC3)CC(=O)c3ccccc3O4)CC2=O)cc1 (stereo not drawn),-26%,-10%,-6%,23µM*,-5%,?
Cc1ccc2[nH]c(=O)c3cc(C(=O)N(C)c4ccc(C)c(C)c4)sc3c2c1,-26%,6%,9%,10µM*,1%,10µM*
Cc1ccc(C)c(NC(=O)CN(C)C(C)C(=O)N2CC(C)CC(C)C2)c1 (stereo not drawn),-15%,5%,10%,?,5%,-10%
